# From PubChem BioAssay (NCI)
# Compounds without any hit were thinned out: in the full panel of roughly 83,000, 20% have a hit.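 The endpoint reported here, percent growth, reads 100 for growth as untreated, 0 for no net growth and -100 for all cells dead.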 Unmarked numbers belong to inactive results. Activity calls are given as the source filed them. The calls were made as follows: active = growth percent below 10; inactive = the rest.
# System: HL-60(TB) leukemia
# Test: NCI-60 one-dose screen, 48 h (100 = growth as untreated, 0 = no growth, -100 = all killed)
# Settings: 10 µM unless noted
row,Compound,growth
1,O=C(Nc1ccc(-n2cc(-c3ccncc3)c(-c3ccc(O)c(Cl)c3)n2)cc1)Nc1cc(C(F)(F)F)cc(C(F)(F)F)c1,43.6%
2,Cc1cc(O)cc(O)c1N=NC1=NCCS1,105%
3,CN(C)CCOc1ccc(-c2nc3sccn3c2-c2ccnc(S(C)(=O)=O)n2)cc1,97.1%
4,O=C(c1ccccc1)C1(Br)CCCCC1,106%
5,COCC[C@H]1CCC/C=C/[C@@H]2C[C@H](O)C[C@H]2[C@H](O)/C=C/C(=O)O1,3.25% (active)
6,CC[N+](CC)=c1ccc2nc3c(cc(N)c4ccccc43)oc-2c1,-55.6% (active)
7,COc1cccc(CNc2c3ccccc3nc3ccccc23)c1,40.9%
8,COc1cc(C2CC(c3c(C)[n+]([O-])c4ccccc4[n+]3[O-])=NN2)cc(OC)c1OC (stereo not given),97.8%
9,N#C/C(=C/c1ccc(O)c([N+](=O)[O-])c1)c1nc(-c2ccc([N+](=O)[O-])cc2)cs1,26.5%
10,COC(=O)[C@@H](Cc1c[nH]c2ccccc12)NC(=O)[C@H](Cc1ccccc1)NCc1ccncc1,80.6%
11,CCCCCCCCSC1=CC(=O)C(OC)=C(OC)C1=O,-10.5% (active)
12,COc1cc(OC)c2c(c1Cl)O[C@]1(C2=O)C(OCc2ccccc2)=CC(=O)C[C@H]1C,-12% (active)
13,CC(C)(C)CC(C)(C)NC(=O)Nc1ncccc1OCc1ccccc1,90.5%
14,COc1c(C)cnc(CSc2nc(-c3ccc(C)cc3)cn2-c2ccc(Cl)cc2)c1C,95.8%
15,NS(=O)(=O)c1ccc(-n2nc(C(=O)N/N=C\c3ccc(F)cc3)cc2-c2ccc(Cl)cc2)cc1,121%
16,O=S(=O)(c1ccccc1)n1ccc(-c2ccc3c(c2)CCO3)n1,109%
17,C#CCNC(=O)CC[C@]1(C)[C@H]2CC[C@@H]3[C@@H]([C@@](C)(O)CCC=C(C)C)CC[C@@]3(C)[C@]2(C)CC[C@H]1C(=C)C,-41% [100 µM] (active)
18,COc1ccc(OC)c(/C=C/c2nc(=S)n(-c3ccc(Cl)cc3)[nH]2)c1,4.33% (active)
19,O=[N+]([O-])C1CC2C=CC1C2 (stereo not given),97.6%
20,COC(=O)c1nc(=S)[nH]c(C(=O)OC)c1C(=O)c1ccc(OC)cc1,107%

row,Compound,growth
1,Cc1nc(N)nc(N[C@@H](C)c2nc3cccc(NCc4ccc(C(=O)NO)cc4)c3c(=O)n2-c2ccccc2)n1,43.1%
2,COc1cc(/C=N/NC(=O)c2ccc3nc(-c4ccc(Cl)cc4)[nH]c3c2)cc(OC)c1OC,44.9%
3,Clc1nc2ccc(Br)cc2cc1-c1nc2ccccc2[nH]1,87.6%
4,CS(=O)(=O)Nc1cccc(-c2ccc3ncnc(Nc4cncc(Cl)c4)c3c2)c1,35.5%
5,c1ccc(Nc2nnc(-c3cc(-c4cccnc4)n(-c4ccccc4)n3)s2)cc1,70.8%
6,N[C@H]1CCC[C@@H]1NCCCCN1C(=O)c2cccc3cc([N+](=O)[O-])cc(c23)C1=O,29.4%
7,CC(C)(C)c1cc(C=O)cc(C(C)(C)C)c1O,-23.5% (active)
8,CC(C)C[C@@H](C(=O)N[C@H](C(=O)OC1CCCC1)c1ccccc1)[C@H](O)C(=O)NO,35.9%
9,COc1ccc2sc3c(NCCCN)nc4ccccc4c3c(=O)c2c1,2.17% (active)
10,COc1cc(-c2csc(NC(=O)Nc3cc(C(F)(F)F)cc(C(F)(F)F)c3)n2)cc(OC)c1OC,12%
11,COc1cc(C(=O)/C=C/c2sc(Cl)nc2Cl)cc(OC)c1OC,23.4%
12,Oc1[nH]c2cc(Cl)ccc2c1/C=c1/ccc2c(c1)N=C(c1cc(F)cc(F)c1)N=2,-9.98% (active)
13,O=c1c2cc(F)cc(Cl)c2sc2c(Cl)nc3ccccc3c12,115%
14,COc1ccc(-c2nc(-c3nc4ccc(Cl)cc4[nH]3)c3ccccn23)cc1,82.8%
15,O=C(Cn1nncc1CN1C(=O)CSC1=O)Nc1ccc(F)cc1,100%
16,COc1cc(-c2nn(-c3ccc(NC(=O)Nc4ccc(Cl)c(Cl)c4)cc3)cc2-c2ccncc2)ccc1Cl,4.29% (active)
17,CC(C)[C@@H]1CC[C@]2(C(=O)NCCCCN=C(N)N)CC[C@]3(C)[C@H](CC[C@@H]4[C@@]5(C)CCC(=O)C(C)(C)[C@@H]5CC[C@]43C)[C@@H]12,13.5%
18,c1ccc2c(-c3c4ccsc4cc4[nH]c5ccccc5c34)c[nH]c2c1,14.3%
19,COc1ccc(-c2cc(-c3ccc(Nc4nc(Nc5ccccc5)nc(Nc5ccc(Cl)cc5)n4)cc3)nc(N)n2)cc1,101%
20,CCC(c1ccc(OC)cc1)C(CC)c1ccc(O)c(CN2CCN(C)CC2)c1 (stereo not given),55.3%
